± gives the standard deviation of the averaged measurements.

One assay has as its system E18 rat cortical neuron-glia co-culture. As to the kind of experiment: fiber score / MBP score (myelination specific beyond OL differentiation) (ratio); higher = more myelination-specific MBP alignment. Conditions: 1 µM; treatment time: 8 days (DIV5-DIV13). Summed up:
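Papain-dissociated primary E18 rat cortical co-cultures, plated at 20,000 cells/well on poly-d-lysine/laminin 96-well plates, were exposed to library compounds at 1 or 5 µM in myelination medium between DIV5 and DIV13. Following fixation in 4 % paraformaldehyde, cultures were stained for MBP, Olig2 and DAPI, and four 10X fields per well were analysed in duplicate wells. Values are the ratio of fiber score (continuous MBP fiber length per Olig2+ nucleus) to MBP score (thresholded MBP area × intensity per Olig2+ nucleus).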
`Cc1nccn1CC1CCc2c(c3ccccc3n2C)C1=O` (stereo unspecified) [Ondansetron]: the “fiber score / MBP score” value worked out at 0.73 ± 0.022.
The same measure, in the same setting: with `CCN(CC)CCNC(=O)c1ccc(N)cc1` [Procainamide] the figure was 0.82; with `Nc1nc(Cl)nc2c1ncn2[C@@H]1O[C@H](CO)[C@@H](O)[C@H]1O` [2-Chloroadenosine], 0.752.
Turning to `COC(=O)C1=C(C)NC(C)=C(C(=O)OC(C)C)C1c1cccc2nonc12` (stereo unspecified) [Isradipine], the “fiber score / MBP score” value turned out to be 0.618.
Still for that read-out and setting: as for `O=C(CCCN1CC=C(n2c(=O)[nH]c3ccccc32)CC1)c1ccc(F)cc1` [Droperidol], the figure is 0.863.
On to `CO[C@H]1/C=C/O[C@@]2(C)Oc3c(C)c(O)c4c(O)c(c(/C=N/N5CCN(C6CCCC6)CC5)c(O)c4c3C2=O)NC(=O)/C(C)=C\C=C\[C@H](C)[C@H](O)[C@@H](C)[C@@H](O)[C@@H](C)[C@H](OC(C)=O)[C@@H]1C` [Rifapentine], for which the “fiber score / MBP score” value was determined as 0.893 ± 0.081.
Same read-out and setting: with `C=CC[C@@H]1/C=C(\C)C[C@H](C)C[C@H](OC)[C@H]2O[C@@](O)(C(=O)C(=O)N3CCCC[C@H]3C(=O)O[C@H](/C(C)=C/[C@@H]3CC[C@@H](O)[C@H](OC)C3)[C@H](C)[C@@H](O)CC1=O)[C@H](C)C[C@@H]2OC` [Tacrolimus] the figure was 0.687; with `Cc1c(O)cccc1C(=O)N[C@@H](CSc1ccccc1)[C@H](O)CN1C[C@H]2CCCC[C@H]2C[C@H]1C(=O)NC(C)(C)C` [Nelfinavir], 0.779; with `CNC(=N)NCCC[C@H](N)C(=O)O`, 0.684.
For the compound `N[C@@H]1CONC1=O` [Cycloserine], the “fiber score / MBP score” value was 0.562 ± 0.18.
The same measure, in the same setting: with `CCN(CC)CC(=O)Nc1c(C)cccc1C` [Lidocaine] the figure was 0.745; with `CCC1(c2ccccc2)C(=O)NCNC1=O` [Primidone], 0.952.

The assay is the same for the next values; noted with them: 5 µM; treatment time: 8 days (DIV5-DIV13).
For the compound `c1cnc(N2CCN(Cc3ccc4c(c3)OCO4)CC2)nc1` [Piribedil], the “fiber score / MBP score” value was found to be 0.712.
In the case of `CC(=O)[C@H]1CC[C@H]2[C@@H]3C[C@H](C)C4=CC(=O)CC[C@]4(C)[C@H]3[C@@H](O)C[C@]12C` [Medrysone], the “fiber score / MBP score” value was 1.1.
The same measure, in the same setting: as for `CN(C)CCCN1c2ccccc2CCc2ccc(Cl)cc21` [Clomipramine], the figure is 0.899; as for `CCCc1nc(C(C)(C)O)c(C(=O)O)n1Cc1ccc(-c2ccccc2-c2nnn[nH]2)cc1` [Olmesartan], 0.698; as for `Nc1nc(N)nc(-c2cc(Cl)ccc2Cl)n1` [Irsogladine], 0.877.
The same measure, in the same setting: as for `CC(C)OC(=O)CCC/C=C\C[C@@H]1[C@@H](CC[C@@H](O)CCc2ccccc2)[C@H](O)C[C@@H]1O` [Latanoprost], the figure is 0.853; as for `CC1CNc2c(cccc2S(=O)(=O)N[C@@H](CCCNC(=N)N)C(=O)N2CC[C@@H](C)C[C@@H]2C(=O)O)C1` (stereo partly specified) [Argatroban], 0.566; as for `COc1c(N2CCNC(C)C2)c(F)cc2c(=O)c(C(=O)O)cn(C3CC3)c12` (stereo unspecified) [Gatifloxacin], 0.609.
On the same count and under the same terms, with `O=C1N(c2ccccc2)c2ccccc2C1(Cc1ccncc1)Cc1ccncc1` [Linopirdine] the figure was 0.73; with `COc1ccccc1N1CCN(CCCNc2cc(=O)n(C)c(=O)n2C)CC1` [Urapidil], 0.799; with `CN1C2CCCC1CC(NC(=O)c1nn(C)c3ccccc13)C2` (stereo unspecified) [Granisetron], 1.1.
In the case of `Cc1ccc(-c2cc(C(F)(F)F)nn2-c2ccc(S(N)(=O)=O)cc2)cc1` [Celecoxib], the “fiber score / MBP score” value was 1.01.
On the same count and under the same terms, as for `CCc1cccc2c3c([nH]c12)C(CC)(CC(=O)O)OCC3` (stereo unspecified) [Etodolac], the figure is 1.38.
On the same count and under the same terms, with `NS(=O)(=O)c1cc(C2(O)NC(=O)c3ccccc32)ccc1Cl` (stereo unspecified) [Chlorthalidone] the figure was 1.09; with `Nc1cc(N2CCCCC2)nc(N)[n+]1[O-]` [Minoxidil], 0.658; with `COc1ccc2[nH]c([S@@+]([O-])Cc3ncc(C)c(OC)c3C)nc2c1` [Esomeprazole], 0.979.
On the same count and under the same terms, with `Cn1c(NCCN(CCO)CCCc2ccc([N+](=O)[O-])cc2)cc(=O)n(C)c1=O` [Nifekalant] the figure was 0.616; with `CCCOc1ccc(C(=O)OCCN(CC)CC)cc1N` [Proxymetacaine], 0.433.
On to `COCCCOc1ccnc(C[S+]([O-])c2nc3ccccc3[nH]2)c1C` (stereo unspecified) [Rabeprazole], for which the “fiber score / MBP score” value was found to be 0.912.
With `OC(CCN1CCCCC1)(c1ccccc1)C1CCCCC1` (stereo unspecified) [Trihexyphenidyl], the “fiber score / MBP score” value was 0.486.
In the case of `CCN(CC)CCNC(=O)c1cc(Cl)c(N)cc1OC` [Metoclopramide], the “fiber score / MBP score” value was found to be 0.91.
Still for that read-out and setting: with `COc1cc(N)c(Cl)cc1C(=O)NC1CCN(CCCOc2ccc(F)cc2)CC1OC` (stereo unspecified) [Cisapride] the figure was 0.515.
Still for that read-out and setting: as for `CC1(C)O[C@@H]2[C@@H](CO[C@@]3(COS(N)(=O)=O)OC(C)(C)O[C@@H]23)O1` [Topiramate], the figure is 0.896; as for `CC(C)Cc1ccc(C(C)C(=O)O)cc1` (stereo unspecified) [Ibuprofen], 0.833; as for `COC(=O)[C@H](c1ccccc1Cl)N1CCc2sccc2C1` [Clopidogrel], 0.858.
Same read-out and setting: as for `COC1=CC(=O)C[C@@H](C)[C@]12Oc1c(Cl)c(OC)cc(OC)c1C2=O` [Griseofulvin], the figure is 0.92; as for `O=C(O)c1cc(/N=N/c2ccc(S(=O)(=O)Nc3ccccn3)cc2)ccc1O` [Sulfasalazine], 1.17; as for `Cc1nccn1CC1CCc2c(c3ccccc3n2C)C1=O` (stereo unspecified) [Ondansetron], 0.404 ± 0.053.
As to `CCN(CC)CCNC(=O)c1ccc(N)cc1` [Procainamide], the “fiber score / MBP score” value is 1.19.
As to `Nc1nc(Cl)nc2c1ncn2[C@@H]1O[C@H](CO)[C@@H](O)[C@H]1O` [2-Chloroadenosine], the “fiber score / MBP score” value amounted to 0.764.
Take `COC(=O)C1=C(C)NC(C)=C(C(=O)OC(C)C)C1c1cccc2nonc12` (stereo unspecified) [Isradipine]: the “fiber score / MBP score” value is 0.922.
As for `O=C(CCCN1CC=C(n2c(=O)[nH]c3ccccc32)CC1)c1ccc(F)cc1` [Droperidol], the “fiber score / MBP score” value came out at 0.601.
Regarding `CO[C@H]1/C=C/O[C@@]2(C)Oc3c(C)c(O)c4c(O)c(c(/C=N/N5CCN(C6CCCC6)CC5)c(O)c4c3C2=O)NC(=O)/C(C)=C\C=C\[C@H](C)[C@H](O)[C@@H](C)[C@@H](O)[C@@H](C)[C@H](OC(C)=O)[C@@H]1C` [Rifapentine], the “fiber score / MBP score” value was determined as 1.12 ± 0.52.
As to `C=CC[C@@H]1/C=C(\C)C[C@H](C)C[C@H](OC)[C@H]2O[C@@](O)(C(=O)C(=O)N3CCCC[C@H]3C(=O)O[C@H](/C(C)=C/[C@@H]3CC[C@@H](O)[C@H](OC)C3)[C@H](C)[C@@H](O)CC1=O)[C@H](C)C[C@@H]2OC` [Tacrolimus], the “fiber score / MBP score” value came to 0.587.
As to `Cc1c(O)cccc1C(=O)N[C@@H](CSc1ccccc1)[C@H](O)CN1C[C@H]2CCCC[C@H]2C[C@H]1C(=O)NC(C)(C)C` [Nelfinavir], the “fiber score / MBP score” value was found to be 0.634.
Still for that read-out and setting: with `CNC(=N)NCCC[C@H](N)C(=O)O` the figure was 0.854; with `N[C@@H]1CONC1=O` [Cycloserine], 0.637; with `CCN(CC)CC(=O)Nc1c(C)cccc1C` [Lidocaine], 0.698.
Take `CCC1(c2ccccc2)C(=O)NCNC1=O` [Primidone]: the “fiber score / MBP score” value stood at 1.03.
